# Laboratory results published in ChEMBL document CHEMBL3988442, “University of Dundee, Small-Polar-MMV Screening Library” (2021).
# In all, about 48,000 compounds went through this assay and about 13,000 (27%) showed an effect of 50% or more. The list shows a part of the results.
# System: Wolbachia pipientis
# Assay: Anti-Wolbachia Cell-Based Screen
# Type: functional
# Design: scale not given: in the data most compounds retested in dose-response had high values
# Settings: 5 µM
row,SMILES,Percent Effect [%]
1,OC[C@@H]1CCCN1Cc1cn(C2CCN(C3CCCC3)CC2)nn1,-5.2
2,CC(C)C(O)C(=O)N1CCC2(CC1)c1nc[nH]c1CCN2S(C)(=O)=O (stereo not drawn),-6.881
3,O=C(C1CCOC1)N1CCN(CC2CC2)c2ccccc21 (stereo not drawn),109.4
4,Cc1cc(N2CCC(Cc3cccnc3)CC2)ncn1,156
5,Cc1cc(CN2CCN(S(=O)(=O)c3c(C)c(Cl)cc(C)c3Cl)CC2)on1,85.02
6,CCN(C)CC(=O)N1CCC(c2cc(N3CCOCC3)nc(C)n2)CC1,25.94
7,CN(C)Cc1nnc(C2CCCN(c3cc(C(F)(F)F)ccn3)C2)n1C (stereo not drawn),-6.748
8,Cc1nc(CN2CCN(C(=O)c3sccc3C3CC3)CC2)cs1,-3.645
9,O=C(c1cccnc1O)N(Cc1cccs1)CC1CCCO1 (stereo not drawn),-28.97
10,N#Cc1ccc(F)c(CN2CCCC2Cn2cnc3ccccc32)c1 (stereo not drawn),-5.507
11,O=C(O)C(F)(F)F.O=C(c1ccco1)N1C[C@@H]2OCCN(c3ncccn3)[C@@H]2C1,113.8
12,O=C(NCc1cccnc1)NCC(O)c1ccccc1C(F)(F)F (stereo not drawn),-3.866
13,Cc1cc(C[C@@H]2COC[C@@H]2NC(=O)CN2CCOC2=O)on1,-12.63
14,NC(=O)CC1CCN(C(=O)c2cccn2Cc2cccs2)CC1,101.5
15,Cc1nc(CN(Cc2cccs2)C2CCS(=O)(=O)C2)oc1C (stereo not drawn),-2.391
16,CNc1cncc(C2CCN(C(=O)c3coc(C)n3)CC2)n1,81.53
17,O=C1CCC2(CCCN(c3ncc(F)cn3)CC2)N1CC1CC1 (stereo not drawn),-5.991
18,CCc1noc(CNC2CCCN(Cc3noc(C4CC4)n3)C2)n1 (stereo not drawn),122.3
19,CC(C)C(C)(C#N)NC(=O)CN1CCCN(Cc2ccccc2F)CC1 (stereo not drawn),1.272
20,COc1ccc(NC(=O)c2nc3ccccc3n(C)c2=O)cc1OC,120.1
21,CCN1CCN(C)C(=O)C12CCN(Cc1ccsc1)CC2.O=C(O)C(F)(F)F,-27.74
22,O=C(Cc1ccc2c(c1)CCO2)N1CCCC(n2cccn2)C1 (stereo not drawn),-1.485
23,O=C1CC(NS(=O)(=O)c2ccc(Cl)cc2)CN1 (stereo not drawn),124.5
24,CN(Cc1ccc([S+](C)[O-])cc1)c1ccc(Cl)cn1 (stereo not drawn),-11.61

row,SMILES,Percent Effect [%]
1,COCCN1CCN(Cc2ccc3nsnc3c2)[C@H]2CS(=O)(=O)C[C@H]21,0.2231
2,Cc1cc(C)c2[nH]c(CN3CCCC(N4CCOCC4)C3)cc(=O)c2c1 (stereo not drawn),0.1169
3,Cc1[nH]c2ccccc2c1-c1ccnc(N[C@H](CO)CC(C)C)n1,64.61
4,COc1cccc(C)c1C(=O)N1C[C@@H](CN(C)C)[C@@H](CO)C1,-2.46
5,CC(C)N1c2sc(-c3ccsc3)nc2CC1C(=O)NC1CC1 (stereo not drawn),38.95
6,CN(C)C(=O)C1(C)CN(Cc2cn(C)c3ccccc23)CCO1 (stereo not drawn),120.9
7,CNC(=O)c1ccc(CNC(=O)c2cc(C(C)C)n(C)n2)cc1,-0.9811
8,C/C=C(/C)C(=O)NS(=O)(=O)c1ccc(Cl)cn1,2.315
9,COC1CCCN(Cc2nc(Cc3ccccc3F)no2)C1 (stereo not drawn),-1.199
10,CC(C)CN1CC[C@@H]2[C@@H]1CCN2C(=O)N1CCCC1.O=C(O)C(F)(F)F,-1.369
11,COC(C)(C)CNC(=O)C1CCC(=O)N(C2CCCC2)C1 (stereo not drawn),-37.87
12,Cc1cc(C(C)NCCN2CCC(N(C)C)CC2)c(C)s1 (stereo not drawn),-5.987
13,CN(C)C(=O)c1cc(S(=O)(=O)N2CCCC2Cn2ccnc2)cn1C (stereo not drawn),11.52
14,Cc1ccc2c(n1)N(CCn1cccn1)CCN(C1CCOCC1)C2.O=C(O)C(F)(F)F.O=C(O)C(F)(F)F,93.94
15,Cc1nc(NS(=O)(=O)c2ccc(F)c(Br)c2)no1,-14.77
16,CCNS(=O)(=O)C1CCN(C(=O)c2ccc(CC)o2)C1 (stereo not drawn),1.453
17,Cn1ncc2c(=O)[nH]c(N3CCCC3c3cccs3)nc21 (stereo not drawn),2.416
18,CC(=O)N1CCC(c2nc(C)cc(-c3ccccc3C(=O)O)n2)CC1,83.33
19,CN(C)C[C@@H]1CN(Cc2ccccc2C#N)C[C@@H]1CO,8.186
20,CC(C)N1CCC2(CC1)CC(CC(N)=O)c1ccc(F)cc12.O=C(O)C(F)(F)F (stereo not drawn),14.5
21,CSc1ccc(C(=O)N2CC(=O)N(Cc3cccs3)CC(O)C2)cc1 (stereo not drawn),110.9
22,Cn1cc(-c2noc(C3(C)CCOCC3)n2)cn1,-4.622
23,CN(C)C(=O)N1CCN(Cc2nc3ccccc3[nH]2)[C@H]2CS(=O)(=O)C[C@H]21,-17.35
24,CC(C)c1nc(C2CCCN2c2ncc(C(N)=O)cc2Cl)no1 (stereo not drawn),-26.86

row,SMILES,Percent Effect [%]
1,c1csc(-c2nc(CN3CCOC(Cn4cccn4)C3)co2)c1 (stereo not drawn),6.391
2,CC(C)(C)N1CC(C(=O)N2CCN(CCn3cncn3)CC2)CC1=O (stereo not drawn),-32.16
3,Cc1ccc(S(=O)(=O)N2CCC(S(C)(=O)=O)CC2)cc1C,132.3
4,CN1CCOC(CNCc2cnc(C(C)(C)C)s2)C1 (stereo not drawn),83.62
5,c1cc(CN2CCCn3nnc(COCC4CC4)c3C2)ccn1,-2.908
6,CC(C)NC(=O)N1CCC(n2ccc(C(F)(F)F)n2)CC1,-15.91
7,O=C(NCc1ccc2c(c1)OCO2)[C@H]1C=CCN1c1ncccn1,120.2
8,CC(N1CCN(C(=O)NCc2cccc(C#N)c2)CC1)C(F)(F)F (stereo not drawn),-0.6976
9,COCCN1CCN(Cc2cccc(OCC(N)=O)c2)CC1C (stereo not drawn),-2.971
10,CCn1nc2c(cc1=O)CN(Cc1nnc(C3CC3)o1)CC2,14.78
11,COc1cccc(CC(=O)N2CC[C@@H]3NC(=O)CC[C@@H]32)c1,-6.606
12,O=C1CC2(CCN(C(=O)c3ccc4c(c3)CCCO4)C2)C(=O)N1 (stereo not drawn),-2.87
13,O=C(Nc1cc(F)ccc1OCC1CCCO1)NC1CC1 (stereo not drawn),110.8
14,Cc1cc(C)nc(NCc2nnc3n2CCCCC3)n1,-1.015
15,CC(=O)N1CCC2(CCN(Cc3cccc(F)c3)CC2)CC1.O=C(O)C(F)(F)F,4.828
16,O=C(O)C(F)(F)F.O=C1COC2(CCN(Cc3cccs3)CC2)CN1c1cncnc1,100.5
17,O=C(NCCNc1ncccn1)C1CCN(C(=O)C2CC2)CC1,7.876
18,CCCOCC(=O)N1CCc2nc(NC)nc(C(=O)N3CCCC3)c2C1,106.3
19,CC[C@@]1(O)CCN(C(=O)c2ccc(SC)cc2)C[C@H]1O,-2.102
20,CC(C#N)CN(C)Cc1c(Cl)ccc2cccnc12 (stereo not drawn),4.156
21,CN1CCN(C(=O)NCCNc2ncccn2)Cc2ccccc21,4.872
22,O=C1CCCN1Cc1ncn2c1CN(C(=O)NC1CCCC1)CCC2,86.82
23,Cc1nnc2ccc(NCC3(N4CCCCC4)CCOCC3)nn12,-7.148
24,O=C1N(c2ccsc2)CCC12CCCN(c1ncc(F)cn1)C2 (stereo not drawn),91.96

row,SMILES,Percent Effect [%]
1,COc1ccc(NC(=O)c2nc3ccccc3n(C)c2=O)c(OC)c1,115.5
2,CCOCCOC(C)C(=O)Nc1ccc2[nH]c(C)cc2c1 (stereo not drawn),4.03
3,O=C(CN1CCCC(c2ccn[nH]2)C1)Nc1nc2c(s1)CCC2 (stereo not drawn),-12.59
4,CC(C)NC(=O)[C@H]1CCS(=O)(=O)[C@@H]2CN(c3ncc(F)cn3)C[C@H]12,-13.53
5,Cc1csc(CN(C)CCCOc2cccc(C#N)c2)n1,1.685
6,CCn1nc2c(cc1=O)CN(Cc1nc(-c3ccoc3)no1)CC2,-3.016
7,CCc1nc(CN2CCOC(CN(CC)c3cccnn3)C2)cs1 (stereo not drawn),0.2652
8,CCN(C)S(=O)(=O)N1CCCC1CC(=O)c1cccs1 (stereo not drawn),13.08
9,O=C(O)C(c1ccc(Cl)c(F)c1)N1CCN(Cc2ccccn2)CC1 (stereo not drawn),0.4357
10,O=C1CC(NCc2cnc(-c3cccs3)nc2)CN1c1ccccc1 (stereo not drawn),9.928
11,CCc1[nH]c2c(CNc3cncc(C(=O)OC)n3)cc(C)cc2c1C,11.12
12,CC(O)CCN(C)S(=O)(=O)Cc1ccc(Cl)c(Cl)c1 (stereo not drawn),3.883
13,c1csc(-c2nc(CN3CCOC(Cn4cncn4)C3)co2)c1 (stereo not drawn),1.427
14,CC(c1ccon1)N(C)C(=O)C1CCN(CC(N)=O)CC1 (stereo not drawn),-6.665
15,CC(=O)N1CCN(C(=O)CN2CCc3c(ncn3C3CC3)C2)CC1,17.74
16,O=C(c1cc2c(s1)CCC2)N1CCCCC1Cn1cccn1 (stereo not drawn),-2.201
17,Cc1nc(Cn2c3c(ccc2=O)CC(NC(C)C)CC3)cs1.O=C(O)C(F)(F)F.O=C(O)C(F)(F)F (stereo not drawn),95.6
18,CN1CCC(CCc2ccnc(Nc3cnccn3)c2)CC1,95.48
19,CC(C)CN1CC2(CCN(C(=O)C3CNC(=O)N3)CC2)CC1=O (stereo not drawn),-19.59
20,CC(=O)N1CC[C@H](c2nc3cc(F)ccc3o2)C1,5.323
21,CC(C)Nc1oc(-c2ccc(S(=O)(=O)N(C)C)o2)nc1C#N,118.4
